In PubChem BioAssay (Tox21) one finds Potency and activity, negative = inhibition data, which are given here for 47 compounds.

Results filed as inconclusive are left out. A call without a number means that no potency is given here. Unmarked numbers belong to inactive results. Activity calls are given as the source filed them. Calls follow the shape of the full dose curve.

The assay concerns the target Muscarinic acetylcholine receptor M1 (Homo sapiens) (UniProt P11229). The experiment in a line: Cholinergic receptor muscarinic 1 (CHRM1) small molecule antagonists, cell-based qHTS assay (AID 1963588). Also: nearly all actives have a fitted effect of over 40% in size. A digest of the protocol: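 Compounds were tested at 15 concentrations in three independent runs. Dye-loaded CHRM1-CHO cells were exposed 5 min at room temperature before stimulation by acetylcholine added at 50nM. Intracellular calcium was read kinetically on FDSS for 3 min.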
Potency is read from the fitted curve at half-maximal effect.

Sequence of Muscarinic acetylcholine receptor M1 (Homo sapiens) (P11229 whole entry, looked up): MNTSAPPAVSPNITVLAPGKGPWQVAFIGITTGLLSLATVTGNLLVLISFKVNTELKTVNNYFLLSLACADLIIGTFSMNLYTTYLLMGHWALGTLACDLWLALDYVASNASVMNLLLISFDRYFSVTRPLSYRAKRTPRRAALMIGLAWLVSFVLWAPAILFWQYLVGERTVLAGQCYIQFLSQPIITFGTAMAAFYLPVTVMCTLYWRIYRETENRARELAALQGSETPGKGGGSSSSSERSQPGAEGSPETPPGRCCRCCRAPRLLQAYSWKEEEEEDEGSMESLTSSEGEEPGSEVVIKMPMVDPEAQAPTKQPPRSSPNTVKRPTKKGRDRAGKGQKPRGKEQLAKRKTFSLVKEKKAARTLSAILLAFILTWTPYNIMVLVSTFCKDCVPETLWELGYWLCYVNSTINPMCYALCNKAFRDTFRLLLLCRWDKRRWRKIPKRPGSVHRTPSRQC

For `CCC(C)(CCCC(C)C)OC(C)=O` (configuration not stated), the Potency result is “inactive”.
Same read-out and setting: under `Cc1ccc2ccccc2n1` stands “inactive”; under `CCOC(=O)/C=C/C(=O)O`, “inactive”.
Still for that read-out and setting: as for `CN(C[C@@H](CC[N+]12CCC(C3CCCCC3)(CC1)CC2)c1ccc(Cl)c(Cl)c1)C(=O)c1cc(C(F)(F)F)cc(C(F)(F)F)c1`, the figure is 94.2 nM (active); as for `C[Si](C)(CCCN)O[Si](C)(C)CCCN`, “inactive”.
Consider `BrC/C=C/CBr`, for which the activity, negative = inhibition was -3.79% [at 12.6 µM].
`CC(=O)O[C@@H]1C(=O)O[C@@H]2[C@H]1OC(=O)[C@@H]2OC(C)=O`: the Potency entry was “inactive”.
Still for that read-out and setting: as for `O=C(OCC1(COC(=O)c2cccnc2)CCCC(COC(=O)c2cccnc2)(COC(=O)c2cccnc2)C1O)c1cccnc1`, the entry is “inactive”; as for `C/C(=C\C(C)CC(C)CC(C)C)C1CC(=O)OC1=O` (configuration not stated), “inactive”; as for `CC(C)(C)c1cc(CCC(=O)NN)cc(C(C)(C)C)c1O`, “inactive”.
Same read-out and setting: under `Oc1ccc(-c2ccc(O)cc2)cc1` stands “inactive”; under `O=C1CCCN1CCO`, “inactive”.
Same read-out and setting: under `CC(=O)c1ccc2ccc3ccccc3c2c1` stands “inactive”; under `C/C=C/C=C/CCCCCCCO`, “inactive”; under `CC(C)COC(=O)c1ccccc1`, “inactive”.
Regarding `CCCCCCC1CCCC(=O)O1` (configuration not stated), the Potency result was “inactive”.
As to `OCCSc1ccccc1`, the Potency entry was “inactive”.
Still for that read-out and setting: as for `CCOC(=O)CS`, the entry is “inactive”; as for `c1ccc(-c2nn[nH]n2)cc1`, “inactive”; as for `CC(=O)Nc1ccn(C2COC(COC(=O)c3ccccc3)O2)c(=O)n1` (configuration not stated), “inactive”.
In the case of `OC1OCCOC1O` (configuration not stated), the Potency result is “inactive”.
Same read-out and setting: as for `Cc1c(C)c([N+](=O)[O-])c(C(C)(C)C)c([N+](=O)[O-])c1C`, the entry is “inactive”; as for `CCC(C)COC(=O)CC(C)C` (configuration not stated), “inactive”.
In the case of `C=CC/C=C/C`, the Potency entry was “inactive”.
With `Cc1cc(SC2=C(O)C[C@@](CCc3ccc(N)cc3)(C(C)C)OC2=O)c(C(C)(C)C)cc1CO`, the Potency result is “inactive”.
Same read-out and setting: under `O=C(OCC1CO1)C1CCCCC1C(=O)OCC1CO1` (configuration not stated) stands “inactive”; under `COC(=O)C1=C(C)NC(C)=C(C(=O)OCCN2CCN(C(c3ccccc3)c3ccccc3)CC2)C1c1cccc([N+](=O)[O-])c1` (configuration not stated), “inactive”.
Take `CCOC(=O)Nc1ccc(NCc2ccc(F)cc2)nc1N`: the Potency result is “inactive”.
On the same count and under the same terms, as for `O=C(CCc1ccc(O)cc1)c1c(O)cc(O)cc1O`, the entry is “inactive”.
Still for that read-out and setting: as for `CCCOC(=O)c1ccc(C(=O)OCCC)nc1`, the entry is “inactive”; as for `O=C(O)CCN(C1(C(=O)NO)CCCC1)S(=O)(=O)c1ccc(Oc2ccc(F)cc2)cc1`, “inactive”; as for `O=C(O)c1cc(O)c2ccccc2c1O`, “inactive”.
Consider `O=C(c1ccc(O)cc1)c1ccc(Cl)cc1`, for which the Potency result was “inactive”.
Same read-out and setting: under `Nc1ccc2cc(S(=O)(=O)O)cc(O)c2c1` stands “inactive”.
With `CCOC(=O)CCCCCCCCC(=O)OCC`, the Potency result is “inactive”.
With `CC1=C(C(=O)OC(C)C)C(c2cccc([N+](=O)[O-])c2)C(C(=O)OC2CN(C(c3ccccc3)c3ccccc3)C2)=C(N)N1` (configuration not stated), the Potency result is “inactive”.
For the compound `CCOC(=O)CC#N`, the Potency result was “inactive”.
On the same count and under the same terms, as for `O=C1C(=O)c2ccccc2C(O)=C1C1CCC(c2ccc(Cl)cc2)CC1` (configuration not stated), the entry is “inactive”; as for `CC(CC(C)(C)C)CC(C)(C)CC(C)(C)C` (configuration not stated), “inactive”.
On the same count and under the same terms, under `CCC1CCC(CCC(=O)O)C1` (configuration not stated) stands “inactive”.
Still for that read-out and setting: under `Cc1cccc(N(C)C(=S)Oc2ccc3c(c2)CCC3)c1` stands “inactive”; under `CCCS(=O)c1ccc2nc(NC(=O)OC)[nH]c2c1` (configuration not stated), “inactive”.
As for `CC(C)=CCC/C(C)=C/CC/C(C)=C/CO`, the Potency result is “inactive”.
The same measure, in the same setting: under `CCCCS` stands “inactive”.
On the same count and under the same terms, under `O=C1OC(=O)C2CCCCC12` (configuration not stated) stands “inactive”.
Turning to `C[C@]12CCC(=O)C=C1CC[C@@H]1[C@@H]2[C@@H](O)C[C@@]2(C)[C@H]1CC[C@]2(O)C(=O)COC(=O)CCC(=O)O`, the Potency result was “inactive”.
Same read-out and setting: under `O=C(O)CCCCCCC(=O)O` stands “inactive”.
